Screening results (PubChem BioAssay)
In the library only some 4.7% were active in any assay of this set; here they are far more common.
CCHF vOTU inh: CCHFV vOTU protease inhibitors, primary screen, biochemical, Pep-AMC substrate, fluorescence; inhibition, % at 11.5 µM; hit rate 0.55% among 370,000; AID 651958, 2012; note: 0% = vehicle wells with enzyme and 100% = no enzyme wells
GDH-TPI counter: GDH-TPI coupling enzyme inhibitors, primary screen, artefact control for M. tuberculosis FBA inhibitor project, biochemical, absorbance, full deck; GDH-TPI coupled enzyme counterscreen, NADH absorbance; inhibition, % at 4.8 µM; hit rate 1.2% among 360,000;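 note: 0% = DMSO wells and 100% = wells lacking the enzyme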
SARS 3CLpro inh: SARS-CoV 3CLpro protease inhibitors, primary screen, biochemical, quenched FRET; Replicase polyprotein 1ab (Severe acute respiratory syndrome coronavirus), P0C6X7; recombinant SARS-CoV 3CLpro, quenched FRET peptide cleavage; inhibition, % at 6 µM; hit rate 0.14% among 290,000; AID 1706, 2009; in the data active = inhibition above about 12%
FBA Mtb inh: Mtb FBA enzyme inhibitors, primary screen, biochemical, fluorescence, strain H37Rv; purified M. tuberculosis FBA, fluorescence read-out; Fructose-bisphosphate aldolase (Mycobacterium tuberculosis (strain ATCC 25618 / H37Rv)), …; inhibition, % at 1 µM; AID 588726, 2011; hit rate 2.3% among 360,000; in the data active = inhibition above about 27%;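 note: 0% = vehicle and 100% = reference inhibitor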
RecA intein inh: Mtb RecA intein splicing inhibitors, primary screen, biochemical, fluorescence, HTS; hit rate 0.75% among 290,000; inhibition, % (no concentration beside the values); cell-free RecA intein splicing; AID 2221, 2009; in the data active = inhibition above about 30%;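 note: 0% = vehicle wells and 100% = reference inhibitor control wells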
Target sequence (P9WHJ3 whole entry, looked up): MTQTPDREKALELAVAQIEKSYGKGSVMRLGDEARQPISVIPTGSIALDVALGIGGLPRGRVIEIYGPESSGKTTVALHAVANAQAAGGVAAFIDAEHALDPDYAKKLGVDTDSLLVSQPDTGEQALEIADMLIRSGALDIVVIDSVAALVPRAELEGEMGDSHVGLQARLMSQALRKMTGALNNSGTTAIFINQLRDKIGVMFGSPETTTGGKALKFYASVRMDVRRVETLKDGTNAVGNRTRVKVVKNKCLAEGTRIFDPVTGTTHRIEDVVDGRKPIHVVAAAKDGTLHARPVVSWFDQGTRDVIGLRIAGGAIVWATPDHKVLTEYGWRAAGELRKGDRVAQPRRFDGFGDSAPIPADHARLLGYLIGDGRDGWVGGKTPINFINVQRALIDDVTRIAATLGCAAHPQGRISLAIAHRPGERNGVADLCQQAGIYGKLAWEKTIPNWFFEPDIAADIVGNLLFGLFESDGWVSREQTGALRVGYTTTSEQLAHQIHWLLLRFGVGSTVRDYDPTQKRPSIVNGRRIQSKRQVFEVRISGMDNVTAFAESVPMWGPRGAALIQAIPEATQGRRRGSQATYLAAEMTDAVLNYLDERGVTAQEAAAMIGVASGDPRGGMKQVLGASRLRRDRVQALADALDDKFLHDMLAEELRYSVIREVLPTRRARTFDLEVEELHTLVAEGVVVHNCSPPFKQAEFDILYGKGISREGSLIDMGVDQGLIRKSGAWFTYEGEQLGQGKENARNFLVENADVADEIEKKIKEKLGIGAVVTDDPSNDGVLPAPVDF
VHR inh abs: VHR1 phosphatase inhibitors, primary screen, biochemical, absorbance, uHTS. inhibition, % at 13.3 µM. hit rate 0.52% among 290,000. Dual specificity protein phosphatase 3 (Homo sapiens), P51452. AID 1654, 2009. recombinant VHR phosphatase, pNPP absorbance; in the data active = inhibition above about 50%
An asterisk follows results filed as active; i = inactive; x = not tested or not shown; + = active, no number. Cut-off read from the data, not from the text of the source, unless noted: active = inhibition above about 30%; inactive = the rest.

SMILES	CCHF vOTU inh	GDH-TPI counter	SARS 3CLpro inh	FBA Mtb inh	RecA intein inh	VHR inh abs
CC(C)c1ccc(S(=O)(=O)/N=C2/C=CC(=O)c3ccccc32)cc1	x	x	5	x	x	20
CC(C)CNc1cccc2c1S(=O)(=O)N(Cc1cccc(F)c1)[C@@H](C)[C@H](c1ccccc1)O2	-2	x	x	x	x	x
Cc1ccc(-c2cc(-c3nnc(SCC(=O)Nc4ccc(OCc5ccccc5)cc4)n3N)[nH]n2)cc1	-4	x	x	x	x	x
O=C(/C=C(\Nc1ccc(Cl)c(Cl)c1)c1ccccc1)c1ccccc1	-1	x	x	x	x	x
O=[N+]([O-])c1ccc(-c2nc3ccc([N+](=O)[O-])cc3[nH]2)cc1	3	31*	2	1	8	38
CCOC(=O)c1c(-c2ccccc2)oc2ccc(OCC(=O)NNC(=O)CCCC(=O)O)cc12	-68	5	1	157*	0	x
O=C(N/N=C/c1cc(Br)c(O)c(Br)c1)c1cccnc1	5	31*	4	0	-2	-20
CCOc1cc(/C=N/n2cnnc2)ccc1O	-1	34*	3	3	2	10
Cc1c(O)c(=O)c2ccccc2n1C	-241	25	-2	150*	-9	4
COc1ccc(C(CC(=O)c2ccc(O)cc2)S(=O)(=O)c2ccc(C)cc2)cc1 (stereo unspecified)	15	34*	3	-1	x	2
COc1ccc(/C=N/NC(=O)c2cccc([N+](=O)[O-])c2)cc1O	10	32*	2	-2	-2	35
CC1(C)CC(=O)C=C(Nc2ccccc2NC(=O)c2cc(F)ccc2F)C1	-2	x	x	x	x	x
Cc1ccc(CSc2ncnc3c2cnn3-c2ccccc2)cc1	13	2	2	1	0	-2
COCCn1c(-c2ccc(OC)cc2)c(-c2ccc(OC)cc2)oc1=O	-3	-3	10	131*	1	-2
CCN1C(=O)/C(=C/C=C2/SCCN2C)SC1=S	9	15	1	-7	-1	26
C=C(C)Cn1c2ccc(NC(=O)CCOCC)cc2c(=O)n1C	-195	-5	x	+	x	x
O=C(O)CC1S/C(=N/N=C/c2ccc([N+](=O)[O-])cc2)N(c2ccc(O)cc2)C1=O (stereo unspecified)	16	19	2	-4	0	15
CCn1c(=O)n(CC)c2cc(N3CCCC3)c(NC(=O)c3ccccc3OC)cc21	8	16	-1	0	-1	52*
O=c1[nH][nH]c2c(N=Cc3ccccc3O)ccc(F)c12	x	-2	1	-3	x	52*
Cc1ccc(C2CC2/C(=N/O)c2ccc(F)cc2)cc1 (stereo unspecified)	-1	-13	7	-1	5	11
COC(=O)[C@H](C(C)C)N1Cc2nnn(Cc3ccccc3)c2C=CS1(=O)=O	2	x	x	x	x	x
Cc1ccc(S(=O)(=O)N(CC(=O)NCC2CCCO2)c2cccc([N+](=O)[O-])c2)cc1 (stereo unspecified)	-9	-7	1	-2	0	5
N#Cc1cc2c(=O)n3ccccc3nc2n(CCCN2CCOCC2)c1=O	-236	14	-4	+	-444	8
O=S(=O)(c1ccc(NC(=S)N/N=C/c2ccc(O)c(O)c2)cc1)N1CCOCC1	0	37*	2	-5	-3	10
N#Cc1nc(-c2ccc(OCc3ccccc3)cc2)oc1NCCCn1ccnc1	-18	0	0	7	-1	14
SMILES	CCHF vOTU inh	GDH-TPI counter	SARS 3CLpro inh	FBA Mtb inh	RecA intein inh	VHR inh abs
O=C(N/C(=C/c1ccc(Cl)cc1)c1nc2ccccc2[nH]1)c1ccco1	12	42*	0	4	3	3
C=CCn1c2ccccc2c(=O)c2cc(C#Cc3ccccn3)ccc21	-96	4	x	+	x	x
CCCS(=O)(=O)Nc1c(C(=O)O)[nH]c2ccc(OC)cc12	-30	1	-2	129*	4	27
O=C(Cc1nc2ccccc2[nH]c1=O)c1ccccc1	9	6	4	-7	x	5
O=C(NCCN1CCOCC1)c1cc2c(=O)n3ccccc3nc2n1Cc1ccccc1	-312	16	-4	+	-311	14
Cc1ccc(Cl)cc1N(CC(=O)NC(C)c1ccccc1)S(C)(=O)=O (stereo unspecified)	-3	10	1	13	-1	-20
Cc1ccc(NCc2nnc(SCC(N)=O)n2CC2CCCO2)c(C)c1 (stereo unspecified)	-8	16	-14	-11	0	53*
O=C(NCCO)c1ccc(-c2cnc3cccnn23)cc1	-169	11	x	+	x	x
N#C/C(=C(/O)c1ccc(Cl)cc1)c1nc2ccccc2[nH]1	-10	3	9	2	-2	21
CCOC(=O)C1CCCCC12C(C#N)=C(N)Oc1n[nH]c(C)c12 (stereo unspecified)	-6	2	-2	7	23	14
Cc1ccc(CN(C)C(=O)c2cc(COc3cccc(C(F)(F)F)c3)on2)o1	10	-1	-2	2	16	2
CNC(=O)c1c(Cl)cnn1-c1ccccc1	-3	6	5	8	10	26
Cc1ccnc2ccc(-c3nc4ccccc4o3)cc12	-18	17	3	76*	x	3
Cn1cnc(S(=O)(=O)N2CCN(c3cccc(C(F)(F)F)c3)CC2)c1	6	-5	0	0	-1	50*
Cc1cc(NS(=O)(=O)c2ccc(NC(=O)/C=C/c3ccco3)cc2)nc(C)n1	19	48*	-2	3	0	8
CC(=O)OC1CC2C(C)(C)C(=O)C=CC2(C)C2CCC3(C)C(c4ccoc4)OC(=O)C4OC43C12C (stereo unspecified)	8	-1	x	0	x	x
Cc1ccc(C(=O)Nc2nc3ccc(S(C)(=O)=O)cc3s2)o1	6	52*	0	3	0	-5
CCCCC(NC(=O)COc1cc2c(c3oc(=O)cc(C)c13)CCC(C)(C)O2)C(=O)O (stereo unspecified)	-225	26	3	+	-4	-2
C=CCn1c(-c2ccc(OC)cc2)nc2nc3ccccc3nc21	-89	31	0	144*	-23	17
COc1ccc(NC(=O)CN(C)CC(=O)N(CC(C)C)c2c(N)n(CC(C)C)c(=O)[nH]c2=O)cc1	-4	-6	x	2	x	x
c1ccc(Cc2cnc(N3CCN(Cc4cccc(-c5ccsc5)n4)CC3)nc2)cc1	14	x	x	x	x	x
Nc1nc(Nc2cccc(F)c2)nc(N2CCOCC2)c1[N+](=O)[O-]	7	37*	-2	-2	1	-11
